Source: PubChem BioAssay
“And” between values parts separate entries of the source, which are not always exact repeats. Equal entries are not always repeated. Results filed as inconclusive are left out. The source made the active and inactive calls.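 How the source made its calls, unless noted: active means normalized viability below 100% at a tested concentration; inactive means the rest.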

How the values were obtained:
[1] = molecular target: ATP-dependent translocase ABCB1 (Homo sapiens) (UniProt P08183); test: MDR1 (ABCB1) efflux transporter inhibition, cell-based (AID 377; in the data active means fluorescence slope change above about 50%); conditions: MDR1-expressing cells, fluorescent substrate accumulation slope; stronger effect = higher value; concentration not given here
ATP-dependent translocase ABCB1 (Homo sapiens), sequence (P08183 whole entry, looked up): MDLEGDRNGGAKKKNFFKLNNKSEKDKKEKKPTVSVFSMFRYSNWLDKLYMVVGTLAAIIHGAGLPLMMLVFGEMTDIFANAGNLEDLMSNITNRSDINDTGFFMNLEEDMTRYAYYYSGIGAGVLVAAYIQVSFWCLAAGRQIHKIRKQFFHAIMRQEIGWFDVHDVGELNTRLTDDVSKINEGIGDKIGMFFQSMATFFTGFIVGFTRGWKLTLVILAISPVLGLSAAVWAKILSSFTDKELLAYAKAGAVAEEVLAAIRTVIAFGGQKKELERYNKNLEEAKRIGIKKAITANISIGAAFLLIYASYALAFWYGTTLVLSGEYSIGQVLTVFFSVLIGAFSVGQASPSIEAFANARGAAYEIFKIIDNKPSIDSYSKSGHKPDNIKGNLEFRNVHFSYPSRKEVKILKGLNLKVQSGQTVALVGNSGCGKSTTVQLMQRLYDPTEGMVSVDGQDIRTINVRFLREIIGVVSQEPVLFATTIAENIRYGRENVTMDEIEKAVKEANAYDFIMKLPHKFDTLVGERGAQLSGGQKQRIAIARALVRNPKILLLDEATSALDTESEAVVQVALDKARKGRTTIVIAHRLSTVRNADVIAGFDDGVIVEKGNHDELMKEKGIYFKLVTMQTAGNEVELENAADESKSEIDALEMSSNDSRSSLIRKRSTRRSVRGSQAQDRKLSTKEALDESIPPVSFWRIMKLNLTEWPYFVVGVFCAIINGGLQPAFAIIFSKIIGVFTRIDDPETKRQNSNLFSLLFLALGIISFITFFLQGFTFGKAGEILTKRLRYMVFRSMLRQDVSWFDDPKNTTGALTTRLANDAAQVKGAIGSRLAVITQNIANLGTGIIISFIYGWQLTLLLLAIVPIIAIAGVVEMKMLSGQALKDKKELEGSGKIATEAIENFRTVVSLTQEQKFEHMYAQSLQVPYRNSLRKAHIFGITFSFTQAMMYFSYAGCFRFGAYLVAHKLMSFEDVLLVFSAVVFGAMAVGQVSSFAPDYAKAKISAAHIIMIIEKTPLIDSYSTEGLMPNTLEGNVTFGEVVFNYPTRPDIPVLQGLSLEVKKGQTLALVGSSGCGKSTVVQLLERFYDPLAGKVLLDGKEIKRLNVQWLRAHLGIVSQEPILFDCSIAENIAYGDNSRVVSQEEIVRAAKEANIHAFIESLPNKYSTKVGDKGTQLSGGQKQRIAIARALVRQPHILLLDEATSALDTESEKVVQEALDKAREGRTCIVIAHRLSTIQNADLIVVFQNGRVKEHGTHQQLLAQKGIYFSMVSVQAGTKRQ

[2] = hESC survival regulators, cell-based (AID 493140; call rule not given here;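 further: cells exposed to compounds for four days before counting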); conditions: human embryonic stem cell survival screen; stronger effect = higher value
[3] = liver-stage malaria parasite growth inhibition, primary screen, cell-based, HepG2, luciferase luminescence, HepG2 viability (AID 624349; in the data active means parasite load remaining mostly below about 12%, no sharp cut-off; inactive means mostly above about 10%;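 further: 100% = mean of DMSO negative control wells on the same plate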); conditions: P. berghei liver stage in HepG2, luciferase luminescence, concentration not given here; parasite load remaining: stronger effect = lower value; viability: measured here: HepG2 viability without parasites
[4] = stimulators of nuclear beta-catenin in C2C12, primary screen, imaging, WNT3A-conditioned medium, mouse C2C12, NPC library (AID 1117326; in the data active means nuclear beta-catenin stimulation mostly above about 4.2%, no sharp cut-off; inactive means mostly below about 10%); conditions: stronger effect = higher value
[5] = stimulators of insulin release from INS-1E, primary screen, cell-based, 5 mM glucose, NPC library (AID 1117329;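 active means compound raises insulin release from rat beta cells at 5 mM glucose, no numeric limit stated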); conditions: rat INS-1E insulin secretion, at 10 µM, stronger effect = higher value
[6] = growth inhibition of GSK3B-pretreated HCT116 cells – cell-based, CellTiter-Glo, 0.2 to 20 µM (AID 1117336;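 active means compounds lowering colon cancer cell viability after pretreatment blocking the GSK3B kinase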); conditions: HCT116 viability after GSK3B inhibitor, at 20 µM, stronger effect = higher value
[7] = inhibition of endothelial tube formation, primary screen, imaging, VEGF stimulated, CD31 staining, tube area, NPC library (AID 1117340;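 active means compound that reduces growth-factor-driven endothelial tube area in a mixed cell culture, no cutoff stated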); conditions: VEGF-stimulated ADSC/ECFC co-culture, at 10 µM, stronger effect = higher value
[8] = glucagon-like peptide 1 release enhancers, primary assay, NCI-H716 cell line, NPC library (AID 1117341;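 active means compound raises GLP1 secretion from the human gut endocrine cells, with no numeric limit stated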); conditions: NCI-H716 cells, at 10 µM, stronger effect = higher value
[9] = HCT116 colon cancer cell growth inhibition, primary screen, CellTiter-Glo luminescence, NPC library (AID 1117342;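 active means compounds that lower survival of HCT116 colon cancer cells in the luminescence readout, no numeric limit stated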); conditions: at 20 µM (top of the series)
[10] = CellTiter-Glo luminescent readout of SW480 viability loss, NPC library primary (AID 1117343;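 active means compounds that lower viability of the colon cancer cells in the luminescence readout, with no numeric limit stated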); conditions: CellTiter-Glo luminescence; at 20 µM (top of the series) unless noted
[11] = decreased DLD-1 cellular survival, CellTiter-Glo luminescent readout, NPC compound collection, primary HTS (AID 1117346;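 active means compounds that lower survival of DLD-1 colon cancer cells in the luminescence readout, no cutoff given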); conditions: DLD-1 viability, CellTiter-Glo luminescence; at 20 µM (top of the series)
[12] = sensitizers of A549 cells to miR-34 induction, primary screen, imaging, A549 dox-inducible miR-34, nuclei and caspase counts (AID 1347080;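 active means compounds whose cell count with miR-34 switched on is under 0.7 times the count with it off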); conditions: A549 miR-34 inducible, Hoechst nuclei count, 48 h
[13] = survival rescue of mitochondrial mutant cells in low glucose, primary screen, MELAS cybrids, Rieske KO mouse fibroblasts, CellTiter-Glo (AID 1508586;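 active means mean z-score across replicates of 1.96 or higher in either the MELAS or the Rieske mutant cell line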;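 further: z relative to plate mean and SD of compound and empty wells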)
[14] = viability rescue of complex I mutant cybrids, primary screen, cell-based, galactose medium, ATP luminescence (AID 1645843;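 active means z-score of at least 1.8 in each of two replicates, scored against plate mean and spread of sample wells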;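 further: positive z means more ATP and so rescue of galactose-driven cybrid death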); conditions: complex I mutant cybrid cells, 72 h, stronger effect = higher value
[15] = ovarian cancer cell viability with rucaparib, profiling panel, oncology-focused library, rucaparib conditional (AID 1508598); conditions: patient-derived ovarian cancer cells, CellTiter-Glo viability, 144 h, stronger effect = lower value
[16] = stronger effect = lower value, cell number ratio, induced over uninduced
[17] = measured here: relative caspase fold change +Dox/-Dox
[18] = measured here: total cells with miR-34 induction, stronger effect = lower value
[19] = measured here: total cells without miR-34 induction
[20] = MELAS cybrid survival, CellTiter-Glo 48 h, stronger effect = higher value
[21] = Rieske KO mouse fibroblast survival, CellTiter-Glo 72 h

Cc1c(-c2ccccc2)oc2c(C(=O)OCCN3CCCCC3)cccc2c1=O
8120 and 9090: cell count [12, 18]
active: fluorescence slope change [1] 112%
8860 and 8560: cell count [12, 19]
-1%: nuclear beta-catenin stimulation ([4]; stimulation, at 2 µM)
inactive: survival [2] 21.4 | parasite load remaining [3] 46% and 89.3% | nuclear beta-catenin stimulation ([4]; at 10 µM) -2.4% | insulin secretion stimulation [5] 2.9% | viability decrease [6] -5.1% | tube area decrease [7] 19.4% | GLP1 secretion stimulation [8] -5.1% | inhibition of viability [9] 5.5% | viability decrease (inhibition) [10] 4.4% | viability decrease (inhibition) [11] -0.8% | fold change [12, 16] 0.916 and 1.06 | z-score [13, 20] -0.232 and 0.0828
1.01 and 0.699: fold change [12, 17]
49.7% and 89.5%: viability [3]
-0.166 and -0.00233: z-score [13, 21]

CC(C)NC[C@@H](O)COc1ccc(CC(N)=O)cc1
-0.0401: z-score [13, 21]
111%: viability [3]
1.2%: nuclear beta-catenin stimulation ([4]; stimulation, at 2 µM)
1.15: fold change [12, 17]
9650: cell count [12, 18]
11100: cell count [12, 19]
inactive: survival [2] 2.17 | parasite load remaining [3] 88.2% | nuclear beta-catenin stimulation ([4]; at 10 µM) 0.1% | insulin secretion stimulation [5] -1.9% | viability decrease [6] -4.35% | tube area decrease [7] -23.3% | GLP1 secretion stimulation [8] 3.3% | inhibition of viability [9] 1.1% | viability decrease (inhibition) [10] 11.3% | viability decrease (inhibition) [11] -7% | fold change [12, 16] 0.872 | z-score [13, 20] 0.458

CCOc1ccccc1OCC1CNCCO1 (stereo not given)
active: fluorescence slope change [1] 51.5%

O=C1NCN(c2ccccc2)C12CCN(CCCC(c1ccc(F)cc1)c1ccc(F)cc1)CC2
89.8% and 100%: viability [3]
inactive: survival [2] 0.417 | parasite load remaining [3] 45.3% and 31.6% | z-score [14] -0.995 and -1.48

O=C(OCCOCCO)c1ccccc1Nc1cccc(C(F)(F)F)c1
inactive: survival [2] 2.08

O=P(O)(O)C(Cl)(Cl)P(=O)(O)O
100%: viability [3]
inactive: parasite load remaining [3] 33.9%

CN1CC[C@H](c2c(O)cc(O)c3c(=O)cc(-c4ccccc4Cl)oc23)[C@H](O)C1
active: viability ([15]; at 0.000305 µM, OCI-P5x cells, with rucaparib 20 µM, 100% = cells with rucaparib alone) 56.8% | viability ([15]; at 0.000305 µM, OCI-P5x cells, without rucaparib) 15.2% | viability ([15]; at 0.00122 µM, OCI-C5x cells, with rucaparib 10 µM, 100% = cells with rucaparib alone) 93.2% | viability ([15]; at 0.00122 µM, OCI-P5x cells, with rucaparib 20 µM, 100% = cells with rucaparib alone) 62% | viability ([15]; at 0.00122 µM, OCI-P5x cells, without rucaparib) 15.8% | viability ([15]; at 0.00488 µM, OCI-C5x cells, with rucaparib 10 µM, 100% = cells with rucaparib alone) 92.5% | viability ([15]; at 0.00488 µM, OCI-P5x cells, with rucaparib 20 µM, 100% = cells with rucaparib alone) 97.7% | viability ([15]; at 0.0195 µM, OCI-C5x cells, with rucaparib 10 µM, 100% = cells with rucaparib alone) 66% | viability ([15]; at 0.0195 µM, OCI-C5x cells, without rucaparib) 80% | viability ([15]; at 0.0195 µM, OCI-P5x cells, with rucaparib 20 µM, 100% = cells with rucaparib alone) 67.9% | viability ([15]; at 0.0195 µM, OCI-P5x cells, without rucaparib) 70.9% | viability ([15]; at 0.0781 µM, OCI-C5x cells, with rucaparib 10 µM, 100% = cells with rucaparib alone) 28.7% | viability ([15]; at 0.0781 µM, OCI-C5x cells, without rucaparib) 22.9% | viability ([15]; at 0.0781 µM, OCI-P5x cells, with rucaparib 20 µM, 100% = cells with rucaparib alone) 35.2% | viability ([15]; at 0.0781 µM, OCI-P5x cells, without rucaparib) 23.5% | viability ([15]; at 0.313 µM, OCI-C5x cells, with rucaparib 10 µM, 100% = cells with rucaparib alone) 12% | viability ([15]; at 0.313 µM, OCI-C5x cells, without rucaparib) 10.8% | viability ([15]; at 0.313 µM, OCI-P5x cells, with rucaparib 20 µM, 100% = cells with rucaparib alone) 21% | viability ([15]; at 0.313 µM, OCI-P5x cells, without rucaparib) 12.5% | viability ([15]; at 1.25 µM, OCI-C5x cells, with rucaparib 10 µM, 100% = cells with rucaparib alone) 10.1% | viability ([15]; at 1.25 µM, OCI-C5x cells, without rucaparib) 10.5% | viability ([15]; at 1.25 µM, OCI-P5x cells, with rucaparib 20 µM, 100% = cells with rucaparib alone) 16.2% | viability ([15]; at 1.25 µM, OCI-P5x cells, without rucaparib) 13.2% | viability ([15]; at 5 µM, OCI-C5x cells, with rucaparib 10 µM, 100% = cells with rucaparib alone) 13.5% | viability ([15]; at 5 µM, OCI-C5x cells, without rucaparib) 11.4%
inactive: viability ([15]; at 0.000305 µM, OCI-C5x cells, with rucaparib 10 µM, 100% = cells with rucaparib alone) 109% | viability ([15]; at 0.000305 µM, OCI-C5x cells, without rucaparib) 112% | viability ([15]; at 0.00122 µM, OCI-C5x cells, without rucaparib) 107% | viability ([15]; at 0.00488 µM, OCI-C5x cells, without rucaparib) 109% | viability ([15]; at 0.00488 µM, OCI-P5x cells, without rucaparib) 103%
